Shown are actives, neighbours in structure and some others; about 9.5% of the full set was active somewhere.
HPGD block: blocks human HPGD enzyme activity; P15428; purified HPGD, NADH fluorescence kinetic, PGE2 substrate; Potency, µM, for inactives: at the highest dose activity change, negative = inhibition, actives largely listed as inhibitors; 150,000 compounds, 4.3% hits; AID 894; active = well fitted inhibition curve with a large enough effect, not every such curve was filed as active; inconclusive = small, poorly fitted or top-dose-only effect, or another doubt; inactive = no such curve, though single readings can be large or run the other way
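20 nM HPGD preincubated 15 min at room temperature with compound in 50 mM Tris-HCl pH 8, 0.01% Tween 20. Started with 1 mM NAD+ and 30 uM prostaglandin E2; NADH fluorescence (360/450 nm) read 5 times over 30-s intervals, last minus first.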
NPSR antagonist: antagonists of human neuropeptide S receptor cAMP signaling | CHO-NPSR cells, cAMP TR-FRET, antagonist mode | Potency, µM (top dose mostly 38.3 µM), for inactives: at the top dose activity change, negative = inhibition, usual class: inhibitors | 220,000 compounds, 1% hits | AID 1461; also: nearly all actives have a fitted effect of over 50% in size
Tau fluor cs: counter-screen for tau fibril formation inhibitors. Potency, µM (titrated, usually from 57.7 µM), for inactives: top-dose activity change, negative = decrease. AID 1463. tau K18 P301L Alexa594 fluorescence, heparin fibrillization. 280,000 compounds, 0.93% hits; also: nearly all actives have a fitted effect of over 55% in size
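Human tau K18 P301L (15 uM unlabeled, 0.24 uM Alexa 594-labeled) in 100 mM sodium acetate pH 7 with 20 uM heparin, 6 hr at 37 C. ThT 30 uM added, 1 hr ambient; Alexa 594 FP and total fluorescence read at 555/632 nm.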
Tau FP inhib: tau fibrillization inhibition (FP) | AID 1468 | 280,000 compounds, 0.39% hits | Potency, µM (highest dose often 57.7 µM), inactives show at the top dose activity, negative = inhibition, actives largely listed as inhibitors | P10636 | K18 P301L tau heparin fibrillization, Alexa594 FP, 6 h; also: nearly all actives have a fitted effect of over 55% in size
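Recombinant K18 P301L […], labeled with Alexa 594 at 0.24 uM over 15 uM unlabeled; heparin inducer 20 uM final; 37 C, 6 hr; FP endpoint.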
ALDH1A1 inh: inhibitors of human aldehyde dehydrogenase 1A1; P00352; Purified ALDH1A1, NADH fluorescence, propionaldehyde substrate; Potency, µM (top dose mostly 75.3 µM), inactives show at the top dose activity, negative = inhibition, most hits filed as inhibitors; 220,000 compounds, 7.3% hits; active = well fitted inhibition curve with a large enough effect, not every such curve was filed as active; inconclusive = small, poorly fitted or top-dose-only effect, or another doubt; inactive = no such curve, though single readings can be large or run the other way;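 also: plate controls were no enzyme wells and a reference inhibitor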
Target sequence (P00352 whole entry, looked up): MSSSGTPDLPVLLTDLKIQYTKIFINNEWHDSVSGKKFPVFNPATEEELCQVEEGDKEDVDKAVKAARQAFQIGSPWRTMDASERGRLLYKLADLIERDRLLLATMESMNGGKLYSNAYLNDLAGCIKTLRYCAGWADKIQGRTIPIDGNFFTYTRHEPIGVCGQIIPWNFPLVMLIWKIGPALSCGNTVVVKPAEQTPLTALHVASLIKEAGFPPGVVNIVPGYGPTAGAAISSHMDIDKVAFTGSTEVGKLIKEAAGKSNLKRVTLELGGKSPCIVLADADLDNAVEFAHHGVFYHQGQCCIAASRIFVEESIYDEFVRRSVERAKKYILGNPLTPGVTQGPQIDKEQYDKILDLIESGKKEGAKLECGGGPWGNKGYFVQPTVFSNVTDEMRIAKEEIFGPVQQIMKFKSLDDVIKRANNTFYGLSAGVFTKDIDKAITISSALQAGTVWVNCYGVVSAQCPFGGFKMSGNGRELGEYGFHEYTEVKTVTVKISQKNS
Tau fibril ThT: inhibitors of human tau fibril formation, thioflavin T binding | recombinant tau K18 P301L (four-repeat tau fragment), heparin-induced fibrillization, ThT fluorescence | AID 1460 | 270,000 compounds, 2.1% hits | P10636 | Potency, µM (series often up to 57.4 µM), inactives show at the top dose activity, negative = inhibition, actives largely listed as inhibitors; also: nearly all actives have a fitted effect of over 55% in size
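K18 P301L tau (15 uM + 0.24 uM Alexa 594-tagged), heparin 20 uM, NaOAc pH 7, 6 h 37 C; ThT 30 uM, 1 h RT, ex 450/em 510 nm.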
Active calls of the source: *; ? = inconclusive; / = no result shown; [ ] = remark or other dose. Unless noted, calls follow the shape of the dose curve; as a rule, active = well fitted curve in the direction sought with a large enough effect; inconclusive = small, poorly fitted or top-dose-only effect, or another doubt; inactive = no such curve, though single readings can be large; an effect the other way counts as inactive or inconclusive. Unless noted, % is scaled to controls: 0 for no effect and ±100 for the full control effect; potency is read from the fitted curve at half-maximal effect.

SMILES	HPGD block	NPSR antagonist	Tau fluor cs	Tau FP inhib	ALDH1A1 inh	Tau fibril ThT
CC(=O)N[C@@H](Cc1c[nH]c2ccccc12)C(=O)O	-15.7%	/	-4.7%	-9.2%	3.8%	4.8%
COc1ccc(Nc2nnc(-c3cc4c(ccc5ccccc54)oc3=O)s2)cc1	/	/	?	3.1%	/	5.01µM*
Brc1ccccc1OCCCN1CCCCCC1	/	1.9%	11.8%	-4.8%	?	3.9%
N#Cc1cccc(NCC(=O)Nc2ccc3c(c2)OCCO3)c1	/	-3.1%	-12.4%	1.6%	?	-8.9%
Cc1ccc(S(=O)(=O)/N=C2/NC(=O)/C(=C/c3ccc(Br)o3)S2)cc1	14.1µM*	-19.3%	-3.2%	-7.7%	-11.3%	?
Cc1ccc(-c2n[nH]c(=S)n2/N=C/c2cccs2)cc1	12.6µM*	-22.7%	-16.0%	4.5%	?	-12.8%
CCCCC(=O)Nc1ccc(NC(=S)NC(=O)CCCCl)cc1OC	-18.7%	3.6%	-2.3%	-3.8%	?	0.5%
CC1=N/C(=C\c2ccc([N+](=O)[O-])cc2)C(=O)N1c1cc(Cl)ccc1C	-21.4%	-21.9%[46.1 µM]	-6.6%	4.6%	11.2µM*	-7.5%
Cc1nn(-c2ccccc2)c2sc(C(=O)Nc3cccc(Cl)c3)cc12	/	/	?	3.16µM*	/	?
COc1ccc(N(C(=O)c2cccnc2)S(=O)(=O)c2cccc([N+](=O)[O-])c2)cc1	/	-13.4%	-7.5%	?	-12.9%	?
CC(C)CCNc1nc2c(S(=O)(=O)c3ccc(Br)cc3)nnn2c2ccsc12	/	/	-19.6%	-21.5%	/	6.5%
COc1ccc(OCC(=O)Nc2cc(-c3nn(C)c(=O)c4ccccc34)ccc2N2CCOCC2)cc1	/	-26.9%	-25.1%	-6.1%	/	?
Cc1ccc(CNC(=O)Cn2ncc3c([nH]c4ccc(C)cc43)c2=O)cc1	/	/	-6.4%	-9.2%	/	0.3%
CCCOC(=O)c1c(NC(=O)C(C)Sc2nc(-c3ccccc3)cc(C(F)(F)F)n2)sc(C(=O)N(C)C)c1C (stereo unspecified)	/	/	-13.0%	-8.9%	/	?
Cc1ccc(OC(=O)c2sc(Cl)nc2C)cc1C	-17.8%	-13.2%	-6.0%	-8.6%	20µM*	-13.0%
CN(C)C(=O)CCCCCCCCC(=O)N(C)C	/	9.5%	-11.5%	-1.8%	/	-12.9%
CN(C)S(=O)(=O)c1ccc2c(c1)N(CC(=O)N1CCC(C(N)=O)CC1)CCS2	/	/	-8.5%	2.4%	/	1.2%
Cc1ccc(CNc2oc(-c3ccc(COc4ccc(C)cc4)o3)nc2C#N)cc1	/	/	?	13.3%	/	1.3%
CCCN1CCC(=NNc2ccc(C(=O)O)cc2)CC1	/	1.4%	-2.1%	1.9%	25.1µM*	?
CCOc1ccccc1NC=C1C(=O)OC(C)(C)OC1=O	-23.6%	-5.5%[46.1 µM]	0.0%	-0.4%	2.24µM*	8.5%
CCOC(=O)CSc1nnc(-c2ccco2)n1-c1ccccc1	31.6µM*	3.7%[46.1 µM]	-5.6%	2.1%	1.58µM*	-5.2%
COc1ccc(C)cc1NC(=S)NC(C)c1ccc(OC)c(OC)c1 (stereo unspecified)	/	37.6%	-11.5%	4.1%	-10.0%	-9.7%
CC1(C)CC(=O)C2=C(C1)OC(N)=C(C#N)C21C(=O)N2CCCc3cccc1c32 (stereo unspecified)	-8.7%	-7.5%[46.1 µM]	3.2%	-9.1%	7.08µM*	6.1%
COn1c(C)c(C)c2c3nonc3ccc21	/	-26.9%	?	?	/	14.1µM*
CCc1cc(C(c2ccc(F)cc2)N2CCOCC2)c(NC(=O)c2ccccc2)s1 (stereo unspecified)	-28.1%	?	?	-9.3%	?	31.6µM*
CCOC(=O)N1CCC(N2Cc3cccc(C(=O)NCc4ccccn4)c3C2=O)CC1	-4.5%	1.1%[46.1 µM]	-0.7%	-10.7%	-8.1%	-6.2%
Cc1onc(-c2ccccc2Cl)c1C(=O)Nc1sc2c(c1C#N)CCC2	?	-8.0%[46.1 µM]	?	?	?	28.2µM*
CC(=O)OCCSc1c(-c2ccccc2)c2cc(Cl)ccc2[nH]c1=O	/	-10.7%[46.1 µM]	-18.8%	3.1%	14.1µM*	-3.4%
